Data: PubChem BioAssay

These molecules were tested on XIP peptide (Xip251-270) binding (assay: XIP fragment 251-270 binding compounds – biochemical, small-molecule microarray, fluorescence 635/667 nm, 0.1 µg/mL protein, primary screen (AID 1182)). Details: fluorescent protein binding, 635 nm, higher = more signal, called active from +8 up or from −8 down.

Composite z-score, inactive:
C=C[C@H](COC(C)=O)N(Cc1ccc(OC(C)=O)c(OC)c1)S(=O)(=O)c1ccc(Br)cc1 0.353
CCCC[C@H]1OB(O)C[C@H]2C1=C(C)C[C@H]1C(=O)N(Cc3ccccc3)C(=O)[C@H]12 0.0643
C=C[C@@H](COC(C)=O)N(Cc1ccc([N+](=O)[O-])cc1)S(=O)(=O)c1ccc(Br)cc1 0.13
Cc1ccc(S[C@]2(C(=O)NCC(C)C)CC(=O)N(Cc3ccccc3Cl)[C@@H]2c2ccc(CO)cc2)cc1 0.0729
COCCOC(=O)N1C(=O)[C@@]2(c3cc(C#CCCO)ccc31)[C@H](c1ccccc1OCCO)N1[C@H](c3ccccc3)[C@H](c3ccccc3)OC(=O)[C@H]1[C@@H]2C(=O)N1CCN(c2ncccn2)CC1 0.377
COCCCNC(=O)[C@@]1(c2ccc([N+](=O)[O-])cc2)CC(=O)N(CC23CC4CC(CC(C4)C2)C3)[C@@H]1c1ccc(CO)cc1 0.0335
Cc1cc(C)c(C(O)C2C=CC3C(=O)N(C)C(=O)C3N2Nc2ccccc2)c(C)c1 (stereo unspecified) -0.0222
CCCNC(=O)[C@@H]1c2ccccc2C(=O)N(Cc2ccccc2)[C@H]1c1ccc(CO)cc1 0.838
COc1ccc([Si](C)(C)[C@H]2[C@H](CC(=O)N(CCO)Cc3ccccc3)O[C@@]3(C(=O)N(Cc4cccc(N5CCC5=O)c4)c4ccccc43)[C@@H]2C)cc1 0.0163
COc1ccc([Si](C)(C)[C@@H]2[C@@H](CCn3cc([C@H](O)c4ccccc4)nn3)O[C@]3(C(=O)N(Cc4ccc(N5C(=O)c6cccc7cccc5c67)cc4)c4ccccc43)[C@H]2C)cc1 1.02
CCN(CC)c1ccc(N2CC=CC34O[C@@H]5C=CCCOC(=O)C5[C@H]3C(=O)N(CCCCCO)[C@@H]4C2=O)cc1 (stereo partly specified) 0.235
COCCOC(=O)N1C(=O)[C@@]2(c3cc(C#CCC(C(=O)OC)C(=O)OC)ccc31)[C@H](c1ccccc1OCCO)N1[C@H](c3ccccc3)[C@H](c3ccccc3)OC(=O)[C@H]1[C@@H]2C(N)=O 0.547
COc1ccc(C(O)C2C=CC3C(=O)N(c4ccccc4)C(=O)C3N2Nc2ccc([N+](=O)[O-])cc2)cc1OCc1ccccc1 (stereo unspecified) 0.522
O=C1OCC=C[C@H]2OC34C=CCN(c5ccc6ccccc6c5)C(=O)[C@H]3N(CCCO)C(=O)[C@@H]4[C@@H]12 (stereo partly specified) 0.185
COCCOC(=O)N1C(=O)[C@@]2(c3cc(C#CCNC(N)=O)ccc31)[C@H](C(=O)N1CCc3cc(OC)c(OC)cc3C1)[C@H]1C(=O)O[C@H](c3ccccc3)[C@H](c3ccccc3)N1[C@@H]2c1ccc(OCCO)cc1 0.034
O=C(OCCF)C1=CCC(c2cccc(Cl)c2)O1 (stereo unspecified) -0.131
CCC[C@@H]1C=C(C(=O)O)[C@H](c2ccc(C)cc2)N1S(=O)(=O)c1ccc(C)cc1 -0.0617
COc1ccc(C#Cc2ccc3c(c2)[C@]2(C(=O)N3)[C@H](C(=O)NC[C@H](O)c3ccccc3)[C@H]3C(=O)O[C@H](c4ccccc4)[C@H](c4ccccc4)N3[C@@H]2c2ccccc2OCCO)cc1 0.0376
CC1=C2[C@@H](CCc3ccccc3)OB(O)C[C@@H]2n2c(=O)n(-c3ccccc3)c(=O)n2C1 -0.105
CCOC(=O)C1=C[C@@H](CC)N(S(=O)(=O)c2ccc(C)cc2)[C@H]1c1ccccc1 0.54
COc1cc(C(O)C2C=CC3C(=O)N(c4ccccc4)C(=O)C3N2Nc2ccc(C#N)cc2)cc(OC)c1OC (stereo unspecified) 1.42
COc1ccc(C#Cc2ccc3c(c2)[C@]2(C(=O)N3)[C@H](c3ccc(O)cc3)N3[C@H](c4ccccc4)[C@H](c4ccccc4)OC(=O)[C@H]3[C@@H]2C(=O)NC[C@H](O)c2ccccc2)cc1 0.265
COc1ccc(C#Cc2ccc3c(c2)[C@]2(C(=O)N3)[C@H](C(=O)NC[C@H](O)c3ccccc3)[C@H]3C(=O)O[C@H](c4ccccc4)[C@H](c4ccccc4)N3[C@@H]2c2ccc(OCCO)cc2)cc1 -0.0969
C=CCC(OC(C)=O)[C@@H]1[C@@H](N(Cc2cccc3ccccc23)C(=O)c2cccc3ccccc23)c2cc(OCCCO)ccc2N1C(=O)c1ccc2ccccc2n1 (stereo partly specified) 0.376
COC(=O)[C@@]1(Cc2ccccc2)[C@H]2c3cc(C(=O)N4CCCC4)n(Cc4ccc(C)o4)c3C[C@H]2CN1C(=O)c1ccccc1 1.04
CC(C)CNC(=O)[C@@H]1c2ccccc2C(=O)N(Cc2cc(C(F)(F)F)cc(C(F)(F)F)c2)[C@H]1c1ccc(CO)cc1 -0.133
COC(=O)[C@@]1(Cc2ccc(OC)cc2)[C@H]2c3cc(C(=O)N(C)C)n(Cc4c(OC)[nH]cc(C)c4=O)c3C[C@H]2CN1C(=O)c1ccccc1 -0.378
O=C1O[C@@H](c2ccccc2)[C@@H](c2ccccc2)N2[C@@H](c3ccc(OCCO)cc3)[C@]3(C(=O)Nc4ccc(C#CC5=CCCCC5)cc43)[C@@H](C(=O)O)[C@H]12 0.383
C=C[C@@H](COC(C)=O)N(Cc1ccccc1[N+](=O)[O-])S(=O)(=O)c1ccc(Br)cc1 2.18
COC(=O)[C@@]1(Cc2ccc(OC)cc2)[C@H]2c3cc(C(=O)N4CCCC4)n(CCc4c[nH]c5cc(F)ccc45)c3C[C@H]2CN1C(=O)c1ccccc1 1.31
COC(=O)c1ccc(C(O)C2C=CC3C(=O)N(c4ccccc4)C(=O)C3N2Nc2ccc(C#N)cc2)o1 (stereo unspecified) 0.324
COc1c(C)cc(-c2cc3c(c(-c4ccc(Oc5ccccc5)cc4)n2)[Si](C(C)C)(C(C)C)OC3)cc1C -0.631
COC(=O)[C@@]1(Cc2ccc(F)cc2)[C@H]2c3cc(C(=O)N(C)C)n(CCc4ccccn4)c3C[C@H]2CN1C(=O)c1ccccc1 0.258
COCC(=C=CC[C@H](O)c1ccc(OCCO)cc1)C[C@H](O)c1cc(Cl)cc(Cl)c1O 0.423
CC(C)(C)OC(=O)CC[C@]1(C(=O)N2CCCCC2)N=C(c2ccc(OCCCO)cc2)O[C@H]1c1ccccc1N=[N+]=[N-] 0.282
CC(C)C(O)C1C=CC2C(=O)N(c3ccccc3)C(=O)C2N1Nc1ccc(C#N)cc1 (stereo unspecified) 0.613
